From the supplement of paper PMC11732987, “Enantioselective OTUD7B fragment discovery through chemoproteomics screening and high-throughput optimisation” (Communications Chemistry, 2025)

Experiments:
Experiment in all cases: log2 ratio of Biotin-Ahx-Ub-VS probe labelling (fragment/DMSO); higher = less target engagement (more negative = stronger competition), active = hit call of the paper (q ≤ 0.05, log2 ratio ≤ -1)
Conditions in all cases: compound concentration: 200 uM; treatment time: 3 h
USP34 = USP34 (UniProt Q70CQ2)
Outline: (§1)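 Labelled DUBs from HEK293T lysate were NeutrAvidin-enriched, digested with LysC and trypsin, and run by diaPASEF LC-MS/MS. Before that, each 495 µg sample in Tris/CHAPS/IGEPAL buffer with protease inhibitors was treated in triplicate with fragment at 200 µM or vehicle for 3 h, then with Biotin-Ahx-Ub-VS at 0.5 µM final for 1 h. Values are average log2 ratios of fragment over vehicle by unpaired t-test, based on global-median-normalised Spectronaut label-free quantities from proteins with ≥2 unique peptides.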

USP36 = biological target: T1, USP36 (UniProt Q9P275)
T1 sequence (whole entry): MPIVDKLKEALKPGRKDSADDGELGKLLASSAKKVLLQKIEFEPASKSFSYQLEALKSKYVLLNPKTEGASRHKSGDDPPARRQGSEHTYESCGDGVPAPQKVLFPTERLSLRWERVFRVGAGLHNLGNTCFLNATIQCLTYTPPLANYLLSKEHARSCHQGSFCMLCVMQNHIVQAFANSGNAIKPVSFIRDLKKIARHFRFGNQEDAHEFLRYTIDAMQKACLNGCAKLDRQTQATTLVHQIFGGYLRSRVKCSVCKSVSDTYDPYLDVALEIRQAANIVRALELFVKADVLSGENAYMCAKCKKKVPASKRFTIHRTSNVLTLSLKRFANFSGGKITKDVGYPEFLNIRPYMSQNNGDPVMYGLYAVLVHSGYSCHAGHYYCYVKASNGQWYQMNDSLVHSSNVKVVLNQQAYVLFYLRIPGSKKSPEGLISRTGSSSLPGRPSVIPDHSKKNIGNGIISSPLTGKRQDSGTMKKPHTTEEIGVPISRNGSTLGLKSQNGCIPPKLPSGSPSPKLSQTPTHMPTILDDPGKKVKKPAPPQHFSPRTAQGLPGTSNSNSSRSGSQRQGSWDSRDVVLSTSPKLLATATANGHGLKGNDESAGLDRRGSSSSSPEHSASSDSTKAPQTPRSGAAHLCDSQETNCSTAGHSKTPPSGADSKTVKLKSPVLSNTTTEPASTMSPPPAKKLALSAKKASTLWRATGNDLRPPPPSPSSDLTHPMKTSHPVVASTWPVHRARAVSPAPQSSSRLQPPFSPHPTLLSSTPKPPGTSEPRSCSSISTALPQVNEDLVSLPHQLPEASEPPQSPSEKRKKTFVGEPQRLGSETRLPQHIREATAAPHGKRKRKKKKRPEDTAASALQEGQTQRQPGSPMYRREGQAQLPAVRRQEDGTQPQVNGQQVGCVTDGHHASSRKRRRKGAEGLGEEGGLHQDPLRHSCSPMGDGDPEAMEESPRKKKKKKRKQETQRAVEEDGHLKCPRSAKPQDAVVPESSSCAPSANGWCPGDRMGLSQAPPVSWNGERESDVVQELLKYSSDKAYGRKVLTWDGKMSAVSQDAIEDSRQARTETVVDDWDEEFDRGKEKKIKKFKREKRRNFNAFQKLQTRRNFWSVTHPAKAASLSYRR
Outline: as §1

USP38 = biological target: T2, USP38 (UniProt Q8NB14)
T2 sequence (whole entry): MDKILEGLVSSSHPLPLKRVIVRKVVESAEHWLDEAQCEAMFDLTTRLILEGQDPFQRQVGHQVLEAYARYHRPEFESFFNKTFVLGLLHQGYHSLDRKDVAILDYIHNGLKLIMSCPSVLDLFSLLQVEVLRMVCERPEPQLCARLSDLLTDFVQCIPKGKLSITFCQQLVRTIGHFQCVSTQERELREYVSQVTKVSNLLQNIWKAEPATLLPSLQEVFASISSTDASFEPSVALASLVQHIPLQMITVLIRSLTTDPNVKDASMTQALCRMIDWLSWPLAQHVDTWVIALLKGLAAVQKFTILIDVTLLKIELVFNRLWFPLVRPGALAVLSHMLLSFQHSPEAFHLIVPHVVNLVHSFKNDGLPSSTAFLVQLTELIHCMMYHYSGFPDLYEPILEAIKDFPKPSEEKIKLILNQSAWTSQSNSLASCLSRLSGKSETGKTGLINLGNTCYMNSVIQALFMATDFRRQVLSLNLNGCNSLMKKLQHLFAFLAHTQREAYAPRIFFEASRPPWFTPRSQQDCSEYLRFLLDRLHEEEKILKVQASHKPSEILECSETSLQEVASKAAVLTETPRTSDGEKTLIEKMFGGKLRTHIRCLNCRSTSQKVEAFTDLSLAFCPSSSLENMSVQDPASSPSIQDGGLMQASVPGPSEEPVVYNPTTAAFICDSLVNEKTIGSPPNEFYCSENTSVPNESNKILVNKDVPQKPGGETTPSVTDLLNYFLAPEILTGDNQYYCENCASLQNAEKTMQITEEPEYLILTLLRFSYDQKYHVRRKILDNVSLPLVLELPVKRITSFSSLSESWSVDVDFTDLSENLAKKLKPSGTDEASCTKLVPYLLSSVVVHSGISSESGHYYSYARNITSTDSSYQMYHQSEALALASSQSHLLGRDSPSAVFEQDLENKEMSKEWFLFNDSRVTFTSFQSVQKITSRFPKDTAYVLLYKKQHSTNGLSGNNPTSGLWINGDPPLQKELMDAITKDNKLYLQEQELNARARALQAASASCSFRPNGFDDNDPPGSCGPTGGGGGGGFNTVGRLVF
Outline: as §1

USP39 = biological target: T3, USP39 (UniProt Q53GS9)
T3 sequence (whole entry): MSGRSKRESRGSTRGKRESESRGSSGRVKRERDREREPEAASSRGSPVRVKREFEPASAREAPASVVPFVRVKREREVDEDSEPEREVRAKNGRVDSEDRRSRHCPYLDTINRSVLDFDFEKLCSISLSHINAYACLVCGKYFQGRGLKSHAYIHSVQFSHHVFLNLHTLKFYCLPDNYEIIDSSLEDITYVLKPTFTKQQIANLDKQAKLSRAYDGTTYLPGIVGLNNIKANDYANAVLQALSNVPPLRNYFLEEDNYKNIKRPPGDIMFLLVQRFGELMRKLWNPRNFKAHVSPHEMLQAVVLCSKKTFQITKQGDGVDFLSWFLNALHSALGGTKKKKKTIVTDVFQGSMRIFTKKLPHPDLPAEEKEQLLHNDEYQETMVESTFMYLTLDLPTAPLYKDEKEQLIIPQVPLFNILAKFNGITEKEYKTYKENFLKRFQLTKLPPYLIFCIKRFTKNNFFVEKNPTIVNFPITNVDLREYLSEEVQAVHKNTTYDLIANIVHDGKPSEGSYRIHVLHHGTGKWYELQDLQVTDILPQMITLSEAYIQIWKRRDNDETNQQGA
Outline: as §1

USP4 = biological target: T4, USP4 (UniProt Q13107)
T4 sequence (whole entry): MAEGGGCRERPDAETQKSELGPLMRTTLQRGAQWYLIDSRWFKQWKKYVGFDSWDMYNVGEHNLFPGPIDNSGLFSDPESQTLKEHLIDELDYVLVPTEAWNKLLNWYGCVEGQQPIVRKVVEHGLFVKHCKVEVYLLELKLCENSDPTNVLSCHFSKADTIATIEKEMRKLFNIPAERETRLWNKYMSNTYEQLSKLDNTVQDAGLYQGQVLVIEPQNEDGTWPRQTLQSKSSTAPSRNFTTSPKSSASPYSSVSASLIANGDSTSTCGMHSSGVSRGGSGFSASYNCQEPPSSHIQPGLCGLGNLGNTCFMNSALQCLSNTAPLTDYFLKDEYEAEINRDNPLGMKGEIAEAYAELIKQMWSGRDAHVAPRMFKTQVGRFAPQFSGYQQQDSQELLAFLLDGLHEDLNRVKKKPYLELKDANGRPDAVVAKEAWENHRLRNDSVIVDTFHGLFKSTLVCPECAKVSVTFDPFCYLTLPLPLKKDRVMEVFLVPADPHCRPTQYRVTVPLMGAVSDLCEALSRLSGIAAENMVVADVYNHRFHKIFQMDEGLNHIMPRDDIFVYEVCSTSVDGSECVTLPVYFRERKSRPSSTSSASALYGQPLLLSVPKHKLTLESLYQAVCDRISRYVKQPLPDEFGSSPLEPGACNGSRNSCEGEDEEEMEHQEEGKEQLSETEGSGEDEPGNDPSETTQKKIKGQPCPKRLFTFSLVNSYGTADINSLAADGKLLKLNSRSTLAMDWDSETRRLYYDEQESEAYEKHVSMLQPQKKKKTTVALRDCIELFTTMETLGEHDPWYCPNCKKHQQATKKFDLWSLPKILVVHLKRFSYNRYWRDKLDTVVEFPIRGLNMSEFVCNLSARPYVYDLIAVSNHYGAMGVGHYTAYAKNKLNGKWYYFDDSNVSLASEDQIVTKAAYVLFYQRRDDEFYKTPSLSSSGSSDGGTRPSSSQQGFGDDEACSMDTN
Outline: as §1

Measured: log2 ratio of Biotin-Ahx-Ub-VS probe labelling

Sequence of USP34 (Q70CQ2 whole entry, the tested form may be a part): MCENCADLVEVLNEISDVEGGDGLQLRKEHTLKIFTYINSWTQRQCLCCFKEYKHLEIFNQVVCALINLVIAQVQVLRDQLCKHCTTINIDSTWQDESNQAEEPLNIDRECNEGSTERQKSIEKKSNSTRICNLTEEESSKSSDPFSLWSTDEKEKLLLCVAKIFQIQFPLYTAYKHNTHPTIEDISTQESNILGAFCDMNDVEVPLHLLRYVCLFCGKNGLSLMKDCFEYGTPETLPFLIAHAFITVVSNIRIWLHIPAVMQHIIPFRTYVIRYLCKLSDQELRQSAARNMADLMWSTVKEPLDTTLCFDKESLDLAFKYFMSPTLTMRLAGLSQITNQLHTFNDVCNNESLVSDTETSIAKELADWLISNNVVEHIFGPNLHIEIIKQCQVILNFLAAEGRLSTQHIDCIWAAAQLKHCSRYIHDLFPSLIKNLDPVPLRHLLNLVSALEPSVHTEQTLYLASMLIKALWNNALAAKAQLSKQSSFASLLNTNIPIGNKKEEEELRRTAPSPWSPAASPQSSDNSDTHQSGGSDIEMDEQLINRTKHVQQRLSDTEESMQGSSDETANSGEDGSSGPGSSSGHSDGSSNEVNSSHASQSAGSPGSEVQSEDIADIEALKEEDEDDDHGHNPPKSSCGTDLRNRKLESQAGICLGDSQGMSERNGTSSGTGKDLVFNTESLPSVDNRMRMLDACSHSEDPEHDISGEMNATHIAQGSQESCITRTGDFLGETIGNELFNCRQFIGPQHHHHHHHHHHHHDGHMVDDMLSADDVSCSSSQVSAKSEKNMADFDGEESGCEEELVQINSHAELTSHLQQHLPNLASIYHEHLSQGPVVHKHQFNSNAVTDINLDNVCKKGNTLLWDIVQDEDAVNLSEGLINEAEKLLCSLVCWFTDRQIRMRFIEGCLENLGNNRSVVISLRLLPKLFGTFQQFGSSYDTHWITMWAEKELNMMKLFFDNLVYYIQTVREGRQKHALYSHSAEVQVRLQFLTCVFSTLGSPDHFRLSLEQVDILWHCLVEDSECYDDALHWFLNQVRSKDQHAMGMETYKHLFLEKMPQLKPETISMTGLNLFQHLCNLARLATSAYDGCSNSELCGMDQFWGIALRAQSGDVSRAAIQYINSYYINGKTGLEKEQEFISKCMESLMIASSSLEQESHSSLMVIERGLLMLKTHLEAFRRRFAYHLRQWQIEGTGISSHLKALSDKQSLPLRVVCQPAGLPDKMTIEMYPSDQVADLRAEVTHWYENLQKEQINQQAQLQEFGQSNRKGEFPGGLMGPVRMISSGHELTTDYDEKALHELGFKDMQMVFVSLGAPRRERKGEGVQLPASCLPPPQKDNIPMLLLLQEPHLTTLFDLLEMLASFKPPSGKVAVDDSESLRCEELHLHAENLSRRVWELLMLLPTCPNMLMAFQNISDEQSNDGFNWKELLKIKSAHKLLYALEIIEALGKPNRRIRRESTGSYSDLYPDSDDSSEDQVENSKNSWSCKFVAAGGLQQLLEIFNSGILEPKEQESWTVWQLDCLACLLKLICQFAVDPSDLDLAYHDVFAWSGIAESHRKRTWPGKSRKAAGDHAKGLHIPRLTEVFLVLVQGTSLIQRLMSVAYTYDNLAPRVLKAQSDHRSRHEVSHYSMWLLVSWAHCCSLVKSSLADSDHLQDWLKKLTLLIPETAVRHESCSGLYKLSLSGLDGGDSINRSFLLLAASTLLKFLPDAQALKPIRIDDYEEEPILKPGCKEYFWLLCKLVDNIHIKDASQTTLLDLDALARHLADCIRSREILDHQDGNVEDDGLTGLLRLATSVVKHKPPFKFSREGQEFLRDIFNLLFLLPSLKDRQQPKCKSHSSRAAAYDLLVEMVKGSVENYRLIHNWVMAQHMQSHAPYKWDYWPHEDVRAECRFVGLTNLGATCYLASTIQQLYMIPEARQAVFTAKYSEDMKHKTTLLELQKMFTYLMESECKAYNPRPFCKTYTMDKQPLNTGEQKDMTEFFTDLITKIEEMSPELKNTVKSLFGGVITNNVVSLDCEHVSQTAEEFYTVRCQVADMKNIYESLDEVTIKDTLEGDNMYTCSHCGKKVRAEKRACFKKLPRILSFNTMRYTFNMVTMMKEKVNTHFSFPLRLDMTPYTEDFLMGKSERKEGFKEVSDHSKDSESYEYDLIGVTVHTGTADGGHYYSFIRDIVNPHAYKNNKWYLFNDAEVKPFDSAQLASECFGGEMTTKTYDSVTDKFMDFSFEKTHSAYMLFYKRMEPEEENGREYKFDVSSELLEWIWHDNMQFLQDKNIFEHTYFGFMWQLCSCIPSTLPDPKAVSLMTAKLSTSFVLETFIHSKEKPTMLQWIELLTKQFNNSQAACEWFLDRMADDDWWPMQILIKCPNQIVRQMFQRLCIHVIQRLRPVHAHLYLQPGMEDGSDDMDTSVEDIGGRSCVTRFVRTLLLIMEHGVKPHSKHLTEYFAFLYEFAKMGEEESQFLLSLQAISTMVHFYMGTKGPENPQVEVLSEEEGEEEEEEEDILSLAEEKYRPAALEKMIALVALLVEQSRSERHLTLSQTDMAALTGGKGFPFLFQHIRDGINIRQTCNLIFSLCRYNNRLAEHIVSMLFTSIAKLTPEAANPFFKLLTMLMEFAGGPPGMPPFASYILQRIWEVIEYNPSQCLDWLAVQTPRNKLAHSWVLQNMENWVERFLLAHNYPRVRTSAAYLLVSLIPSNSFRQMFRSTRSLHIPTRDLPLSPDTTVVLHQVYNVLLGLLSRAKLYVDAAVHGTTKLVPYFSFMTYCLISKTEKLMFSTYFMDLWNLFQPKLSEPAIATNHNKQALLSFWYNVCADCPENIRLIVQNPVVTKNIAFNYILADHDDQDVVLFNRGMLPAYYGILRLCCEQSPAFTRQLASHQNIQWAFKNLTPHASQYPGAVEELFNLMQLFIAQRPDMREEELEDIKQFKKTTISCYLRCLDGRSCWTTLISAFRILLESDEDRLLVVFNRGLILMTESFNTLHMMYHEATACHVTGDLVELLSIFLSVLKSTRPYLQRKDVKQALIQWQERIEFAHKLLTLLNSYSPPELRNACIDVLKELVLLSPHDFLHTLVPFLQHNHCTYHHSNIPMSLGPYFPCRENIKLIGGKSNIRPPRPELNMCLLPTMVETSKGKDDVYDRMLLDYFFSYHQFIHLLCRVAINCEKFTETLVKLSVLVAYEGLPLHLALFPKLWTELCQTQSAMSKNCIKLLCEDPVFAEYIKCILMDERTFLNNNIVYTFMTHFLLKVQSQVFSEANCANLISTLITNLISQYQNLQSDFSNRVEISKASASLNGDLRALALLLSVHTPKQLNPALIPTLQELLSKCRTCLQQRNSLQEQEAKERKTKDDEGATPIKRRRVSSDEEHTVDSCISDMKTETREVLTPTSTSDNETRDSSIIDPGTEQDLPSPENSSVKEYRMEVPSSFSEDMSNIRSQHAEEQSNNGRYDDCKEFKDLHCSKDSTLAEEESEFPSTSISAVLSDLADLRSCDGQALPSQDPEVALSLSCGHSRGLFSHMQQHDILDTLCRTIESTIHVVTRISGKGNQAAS

O=C(CCl)NC1CCC2(CC1)OCCO2
inactive: USP34 -0.314 | USP36 -0.227 | USP38 -0.0225 | USP39 0.0631 | USP4 -0.0958
